From PubChem BioAssay
FLuc modulator: counter-screen for miR-21 project: firefly luciferase inhibitors or activators; purified FLuc, Km substrates, luminescence inhibition; AID 588342; P08659; actives 6.9% (n = 360,000); Potency, µM (series often up to 57.5 µM), usual class: inhibitors; also: nearly all actives have a fitted effect of over 55% in size
Target sequence (P08659 whole entry, looked up): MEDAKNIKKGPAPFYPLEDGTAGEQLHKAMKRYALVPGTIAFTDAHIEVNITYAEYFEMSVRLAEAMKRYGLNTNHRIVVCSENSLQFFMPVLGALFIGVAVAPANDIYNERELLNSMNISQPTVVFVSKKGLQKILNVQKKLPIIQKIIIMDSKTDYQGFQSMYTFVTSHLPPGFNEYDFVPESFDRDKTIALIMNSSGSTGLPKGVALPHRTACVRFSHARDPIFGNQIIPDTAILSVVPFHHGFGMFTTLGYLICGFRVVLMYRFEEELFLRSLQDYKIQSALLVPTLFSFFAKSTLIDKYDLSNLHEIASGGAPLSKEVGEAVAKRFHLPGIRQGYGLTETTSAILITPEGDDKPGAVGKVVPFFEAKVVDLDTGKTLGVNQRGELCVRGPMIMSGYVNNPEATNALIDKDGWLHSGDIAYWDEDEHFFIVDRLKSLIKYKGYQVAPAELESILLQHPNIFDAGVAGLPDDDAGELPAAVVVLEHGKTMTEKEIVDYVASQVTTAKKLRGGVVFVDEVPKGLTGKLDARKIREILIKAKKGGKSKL
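Purified P. pyralis luciferase, 10 nM final, with Km-level 10 uM D-luciferin and 10 uM ATP in 50 mM Tris acetate pH 7.5, 10 mM Mg acetate, 0.01% Tween-20, 0.05% BSA; 6-point qHTS titration about 60 µM downward; luminescence read.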
ELG1 genotox: induces genotoxicity in HEK293T cells with luciferase-tagged ELG1; Potency, µM (doses to about 46 µM), most hits filed as activators; actives 1.3% (n = 330,000); HEK293T ELG1-luciferase reporter, luminescence, 16 h; also: nearly all actives have a fitted effect of over 60% in size
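Cells (2,000/well) expressing the ELG1-luciferase fusion are dosed by pin tool and kept 16 hr at 37 °C, 5% CO2. Signal comes from ONE-Glo luciferase reagent after 30 min at room temperature.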
Luc counter: counter-screen: inhibitors of Kinase-Glo firefly luciferase; AID 1379; actives 0.28% (n = 200,000); Potency, µM (doses to about 38.3 µM), hits mostly inhibitors; Kinase-Glo luciferase, ATP luminescence, 8 min; Q27757; also: nearly all actives have a fitted effect of over 60% in size
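Luminescence was the read-out, taken after 8-minute incubation at ambient temperature. Luciferase turned over luciferin with 10 uM ATP in imidazole pH 7.2 buffer containing KCl, MgCl2, Tween 20 and BSA.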
NPC1 prom act: activators of NPC1 promoter; Huh7 NPC1 promoter luciferase reporter, 24 h; Potency, µM (series often up to 9.22 µM), most hits filed as activators; actives 2.4% (n = 320,000); AID 485313; also: nearly all actives have a fitted effect of over 60% in size
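Stable NPC1-promoter luciferase Huh7 line; cpd (DMSO) 24 h, 37 °C, 5% CO2; Amplite luciferase reagent 10 min RT; luminescence readout. qHTS format.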
Rab9 prom act: activators of Rab9 promoter | actives 2.8% (n = 320,000) | Potency, µM (series often up to 9.22 µM), usual class: activators | Huh7 Rab9 promoter-luciferase reporter, luminescence, 24 h; also: nearly all actives have a fitted effect of over 60% in size
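Promoter activation is measured as luciferase luminescence in Huh7 cells stably transfected with a Rab9 promoter–luciferase construct, following 24 h compound exposure at 37 °C and 10 min reagent incubation at ambient temperature.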
SMN2 splice enh: enhancers of SMN2 splice variant expression | HEK293 SMN2-luciferase splicing reporter, luminescence, 30-36 h | Potency, µM (series often up to 46.1 µM), usual class: activators | actives 2.8% (n = 210,000) | AID 1458; also: nearly all actives have a fitted effect of over 55% in size
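HEK293 cells carry an SMN2 […]–luciferase reporter in which exon 7 inclusion puts luciferase in frame. Cells were plated 10-12 h before compound addition, then incubated 30-36 h at 37C. ONE-Glo luminescence was read; sodium butyrate at 4.5 mM final served as control.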
A number is an active result. Most compounds without a hit are left out; they make up all but 7.4% or so of the library. Calls follow the shape of the dose curve; as a rule, active = well fitted curve in the direction sought with a large enough effect; inconclusive = small, poorly fitted or top-dose-only effect, or another doubt; inactive = no such curve, though single readings can be large; an effect the other way counts as inactive or inconclusive.

Results for CC(=O)Nc1cccc(/C(C)=N/NC(=O)c2ccc(O)cc2)c1 ?
FLuc modulator: inconclusive; ELG1 genotox: inactive; Luc counter: inactive; NPC1 prom act: inactive; Rab9 prom act: inactive; SMN2 splice enh: inactive

Results for O=C(COc1ccccc1Cl)Nc1cc(NC(=O)COc2ccccc2Cl)cc(C(=O)O)c1 ?
FLuc modulator: inconclusive; ELG1 genotox: inconclusive; NPC1 prom act: inconclusive; Rab9 prom act: 4µM

What do the screens show for `Cc1c(N=C/C=C/c2ccccc2)cnn1C`?
FLuc modulator: 6.7µM; ELG1 genotox: inactive; Luc counter: inactive; NPC1 prom act: inactive; Rab9 prom act: inactive; SMN2 splice enh: inactive

Results for COc1cc(/C=C2/C(=O)NN(c3ccc(C)c(Cl)c3)C2=O)cc([N+](=O)[O-])c1O ?
FLuc modulator: 19µM; ELG1 genotox: inactive; NPC1 prom act: inactive; Rab9 prom act: inactive

Results for O=C(NCCc1c[nH]c2ccccc12)c1cc(Cl)c2c(c1)OCO2 ?
FLuc modulator: 24µM; ELG1 genotox: inconclusive; NPC1 prom act: 2.5µM; Rab9 prom act: 1.4µM

How did CC(=O)Nc1cccc(-c2cn3ccc(C)cc3n2)c1 do in these assays?
FLuc modulator: 4.3µM; ELG1 genotox: inconclusive; Luc counter: inactive; NPC1 prom act: 3.2µM; Rab9 prom act: 1.6µM

Results for COc1cc(/C=C/c2sc3ccccc3[n+]2CCCS(=O)(=O)[O-])ccc1O ?
FLuc modulator: 13µM; ELG1 genotox: inactive; Luc counter: 8.9µM; NPC1 prom act: inactive; Rab9 prom act: inactive; SMN2 splice enh: inactive

Results for O=[N+]([O-])c1ccccc1/C=C/C=N/N1CCCCC1 ?
FLuc modulator: 11µM; ELG1 genotox: 4.6µM; Luc counter: inactive; NPC1 prom act: inconclusive; Rab9 prom act: 2.2µM; SMN2 splice enh: 16µM

How did COc1ccc(N2C(=O)CN(Cc3ccc(OC)c(OC)c3)C2=S)cc1 do in these assays?
FLuc modulator: inactive; ELG1 genotox: inactive; Luc counter: inactive; NPC1 prom act: inactive; Rab9 prom act: inactive; SMN2 splice enh: inactive

Results for COc1ccc(-c2ccc(NC(=O)c3ccc(Br)o3)cc2)nn1 ?
FLuc modulator: inconclusive; ELG1 genotox: 2.1µM; NPC1 prom act: 2µM; Rab9 prom act: 1.1µM

Results for COC(=O)c1ccc(NC(=O)c2ccc3c(c2)NC(=O)C2CCCN32)cc1 (stereo not drawn) ?
FLuc modulator: inconclusive; ELG1 genotox: inactive; NPC1 prom act: inactive; Rab9 prom act: inactive

Results for C/C=C/c1ccc(OCC(=O)N(CCOC)c2c(N)n(CCCC)c(=O)[nH]c2=O)c(OC)c1 ?
FLuc modulator: inactive; ELG1 genotox: inactive; NPC1 prom act: inactive; Rab9 prom act: inactive

How did Cc1ccc(S(=O)(=O)n2nc(-c3ccc(Cl)cc3)nc2NCc2ccco2)cc1 do in these assays?
FLuc modulator: inactive; ELG1 genotox: inconclusive; Luc counter: inactive; NPC1 prom act: inactive; Rab9 prom act: inactive; SMN2 splice enh: inconclusive

How did Cc1noc(-c2ccc(-c3noc(-c4ccc(Cl)cc4)n3)cc2)n1 do in these assays?
FLuc modulator: inactive

What do the screens show for `COc1cc2nc(Nc3cccc(C)c3)nc(N)c2cc1OC`?
FLuc modulator: 5.4µM; SMN2 splice enh: inactive

Results for Cn1cccc1/C=N/NC(=O)c1sc2ccccc2c1Cl ?
FLuc modulator: 2.7µM; ELG1 genotox: inactive; Luc counter: inactive; NPC1 prom act: inconclusive; Rab9 prom act: inconclusive; SMN2 splice enh: inactive

Results for N#CCCN(C(=O)CSc1ncccn1)c1ccc2c(c1)OCCO2 ?
FLuc modulator: inactive; ELG1 genotox: inactive; NPC1 prom act: inactive; Rab9 prom act: inactive

Results for Cc1cccc(NC(=S)NC(=O)c2oc3ccccc3c2C)n1 ?
FLuc modulator: inconclusive; ELG1 genotox: inconclusive; NPC1 prom act: 1.26µM; Rab9 prom act: 1.41µM

Results for Cc1cccc2cc3c(N)c(C#N)sc3nc12 ?
FLuc modulator: inconclusive; ELG1 genotox: inactive; Luc counter: inactive; NPC1 prom act: inactive; Rab9 prom act: inactive; SMN2 splice enh: inactive

How did COC(=O)/C=C1\N/C(=N/c2nc(C)c3cc(OC)ccc3n2)NC1=O do in these assays?
FLuc modulator: inconclusive; ELG1 genotox: inactive; NPC1 prom act: inactive; Rab9 prom act: inactive

How did N#Cc1ccc(-c2ccc(OCC(=O)NCCCN3CCCC3=O)cc2)cc1 do in these assays?
FLuc modulator: inactive; ELG1 genotox: inactive; Luc counter: inactive; NPC1 prom act: inactive; Rab9 prom act: inactive; SMN2 splice enh: inactive

How did CCOc1ccc(C(=O)Nc2cc(-c3ccccc3)no2)cc1 do in these assays?
FLuc modulator: 1.51µM; SMN2 splice enh: inconclusive

How did Cc1ccccc1-c1noc(-c2ccccc2C(=O)N2CCCC2)n1 do in these assays?
FLuc modulator: inactive; ELG1 genotox: inactive; Luc counter: inactive; NPC1 prom act: inactive; Rab9 prom act: inactive; SMN2 splice enh: inactive

What do the screens show for `O=C(NCC1CCCCC1)c1cccc(S(=O)(=O)N2CCCC2)c1`?
FLuc modulator: inactive; ELG1 genotox: inactive; NPC1 prom act: inactive; Rab9 prom act: inactive

How did O=C(Nc1ccc2nc(SCCOc3ccccc3Cl)sc2c1)c1cccs1 do in these assays?
FLuc modulator: inactive

How did COc1ccc(C(=O)N/N=C/c2cc3ccccc3[nH]c2=S)cc1 do in these assays?
FLuc modulator: inconclusive; ELG1 genotox: inactive; Luc counter: inactive; NPC1 prom act: inactive; Rab9 prom act: inactive; SMN2 splice enh: inactive

How did O=C(Nc1ccc2c(c1)CCC2)Nc1ccccc1Cl do in these assays?
FLuc modulator: 1.5µM; ELG1 genotox: 2.3µM; NPC1 prom act: 1.4µM; Rab9 prom act: 1.8µM

Results for O=C(Nc1ccc2c(c1)CCC2)c1ncoc1-c1ccccc1F ?
FLuc modulator: 8.49µM; ELG1 genotox: inactive; NPC1 prom act: inactive; Rab9 prom act: inactive

How did COCCNC(=O)c1cc2oc3ccccc3c2n1C do in these assays?
FLuc modulator: 9.5µM; ELG1 genotox: inconclusive; Luc counter: inactive; NPC1 prom act: inactive; Rab9 prom act: 3.2µM

What do the screens show for `Cc1ccc(SCC(=O)N2CCc3ccccc32)cc1`?
FLuc modulator: 9.5µM; ELG1 genotox: inconclusive; Luc counter: inactive; NPC1 prom act: inactive; Rab9 prom act: inconclusive; SMN2 splice enh: inconclusive

Results for CCOC(=O)c1c(NC(=O)c2cc(=O)c3c(C)cc(C)cc3o2)sc2c1CCC2 ?
FLuc modulator: inactive; SMN2 splice enh: inactive
